In the library only some 19% were active in any assay of this set; here they are far more common.
Pf growth 48h: P. falciparum growth inhibition at 48 hours (one generation). P. falciparum luciferase growth in erythrocytes, 48 h. Potency, µM (titrated, usually from 28.7 µM), actives largely listed as inhibitors. 310,000 tested, 5.9% active. AID 504832
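Erythrocytes infected with P. falciparum carrying an integrated firefly luciferase reporter (2% hematocrit, 0.1% parasitemia final) were exposed to compounds in RPMI 1640 with 0.5% Albumax at 37 C, 5% CO2. Growth inhibition was scored as reduced luminescence.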
Cycloheximide cs: counter-screen for Shiga toxin inhibitors: cycloheximide protein synthesis inhibition. cell reporter, cycloheximide protein synthesis inhibition counterscreen. 300,000 tested, 12% active. max response, %. AID 2314; in the data active = max response mostly above about 13%, no sharp cut-off; inactive = mostly below about 14%; note: read at 38.3 µM for the half of the compounds with a filed dose
Shiga inhibitor: inhibitors of Shiga toxin in Vero cells | Vero cells, Shiga toxin protein synthesis inhibition reporter | AID 2315 | inhibition, % at 38.7 µM | 290,000 tested, 9.2% active; in the data active = inhibition mostly above about 28%, no sharp cut-off; inactive = mostly below about 43%
LASV entry inh: inhibitors of Lassa virus binding or cell entry | Lassa virus pseudotype entry inhibition, cell reporter | Potency, µM (doses to about 37.9 µM), usual class: inhibitors | 300,000 tested, 1.2% active; calls by dose curve; tested in HEK293 cells; note: nearly all actives have a fitted effect of over 50% in size
Pf growth 96h: inhibits malaria parasite growth, 96 h; P. falciparum luciferase reporter growth, 96 h; Potency, µM (titrated, usually from 28.7 µM), actives largely listed as inhibitors; 320,000 tested, 6.9% active; AID 504834
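Infected RBCs, 2% Hct / 0.05% parasitemia final; luciferase-reporter P. falciparum; cpd 96 h, 37 C, 5% CO2; luciferase detection reagent; luminescence.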
MARV entry inh: Marburg virus entry inhibition. 300,000 tested, 1.8% active. Potency, µM (top dose mostly 37.8 µM), hits mostly inhibitors. Marburg virus pseudotyped entry inhibition, cell reporter; calls by dose curve; tested in HEK293 cells
Numbers stand for hits; – = inactive; ? = inconclusive; · = no result given; [ ] = remark or other dose. Unless noted, calls come from the whole dose curve; as a rule, active = well fitted inhibition curve with a large enough effect; inconclusive = small, poorly fitted or top-dose-only effect, or another doubt; inactive = no such curve, though single readings can be large or run the other way.

SMILES	Pf growth 48h	Cycloheximide cs	Shiga inhibitor	LASV entry inh	Pf growth 96h	MARV entry inh
Cc1cc(C)c(C#N)c(N2CCN(c3ccccc3F)CC2)n1	–	–	–	·	11.7µM	·
Cc1ccc(C)c(NC(=O)C(OC(=O)c2cnc(C)cn2)c2ccccc2)c1 (stereo not given)	–	·	·	–	–	–
O=C(Cn1nnc(-c2ccccc2)n1)OCc1csc(-c2ccccc2)n1	–	–	–	–	?	–
COc1ccc(/C=C(\C#N)C(=O)NCC2CCCO2)cc1OC (stereo not given)	–	–	–	–	?	–
CC1(C)CC(=O)C=C(NCc2cccnc2)C1	–	–	–	–	–	–
COc1ccc2oc(C(=O)NCCN3CCOCC3)c(C)c2c1OC	–	61	63	–	–	–
O=C(CCNc1ccc(F)cc1)c1cc2ccccc2o1	–	–	–	·	–	–
CC(C)N(C(=O)COC(=O)Cn1cnc2ccccc21)c1ccccc1	–	·	·	–	–	–
CCC(C)[C@H](NC(=O)NCc1cccs1)C(=O)O (stereo not given in full)	–	–	–	?	–[5.75 µM]	–
CCN(CC(=O)Nc1ccc(NC(C)=O)cc1)C(=O)CSCc1c(C)noc1C	–	·	·	–	–	–
Nc1cc(N)cc(-c2nc3ccccc3[nH]2)c1	–	23	–	–	?	–
CC[n+]1c(/C=C2\Sc3ccccc3N2C)ccc2cccc(C)c21	?	–	–	?	–	?
Cc1ccc(-c2cc(C(=O)O)c3cc(Br)ccc3n2)s1	–	23.4	41.7	?	?	–
COc1ccc(N2CCN(Cc3cc(=O)oc4cc(C)c(Cl)c(C)c34)CC2)cc1	4.15µM	–	–	?	–	–
CCOC(=O)c1sc(SCC(=O)Nc2ccc(N(C)C)cc2)nc1N	–	–	–	?	?	–
C=CCN1N=C(c2ccc(NC(=O)c3ccccc3)cc2)CSC1=O	–	–	–	·	–	·
CCC(C)N(C(=O)Cn1nnc2ccccc21)C(C(=O)NCc1ccco1)c1cccc(OC)c1 (stereo not given)	–	–	–	–	10µM	–
O=C(c1nc2ccccn2c1CNCCCn1cccn1)N1CCCC1	–	–	–	·	13µM	·
C1CNC2NCCNC2N1 (stereo not given)	–	–	–	–	–	?
N#Cc1c2n(c(=S)n(-c3ccccn3)c1=O)CCCCC2	–	16.2	–	–	–	?
Cc1ccc(OCCn2nc3ccccc3n2)c(C)c1	–	32	38	–	·	–
CC(Oc1ccc2ccc(=O)oc2c1)C(=O)NCC1CCC(C(=O)O)CC1 (stereo not given)	–	–	–	·	?	·
O=C(Nc1cccc([N+](=O)[O-])c1)N1CCCCCC1	–	–	–	·	3.7µM	·
CCOC(=O)c1cccc(NC(=O)CCc2ccccc2)c1	–	16.0	–	?	–[5.75 µM]	?
O=C(O)C1C2CCC(CC2)C1C(=O)O (stereo not given)	·	·	·	–	·	–
SMILES	Pf growth 48h	Cycloheximide cs	Shiga inhibitor	LASV entry inh	Pf growth 96h	MARV entry inh
COc1ccccc1C1=Nn2c(nnc2C2CCCCC2)SC1	?	–	–	–	–	–
Cc1ccc(OCCn2cc(C=O)c3ccccc32)cc1	–	–	–	–	–	?
O=C(Cc1ccccc1)Nc1ccc(NC(=O)c2ccco2)nc1	–	44.5	105.3	?	–	–
C/C(=N\NC(=O)c1ccc(O)cc1O)c1cccnc1	–	40	73	–	?	–
CCOC(=O)Cc1csc(NC(=O)CC)n1	–	–	–	–	–	–
Cc1cc(S(=O)(=O)Nc2cccc([N+](=O)[O-])c2)c(C)s1	–	–	–	·	2.08µM	·
Cc1csc(NC(=O)CSc2nc3ccccc3s2)n1	–	–	–	?	–	–
Cc1occc1C(=O)N1CCCC(Nc2ccc(C(C)C)cc2)C1 (stereo not given)	?	–	–	–	–	?
Cc1ccc(/C=N/NC(=O)CSc2nc3ccccc3c(=O)n2-c2ccccc2C)s1	–	–	–	?	12µM	?
O=C(Nc1sc2c(c1C(=O)NCc1ccco1)CCCC2)c1ccc2c(c1)OCO2	?	44	89	–	–	–
CCOC(=O)N1CCC(N2Cc3cccc(C(=O)NCc4ccc5c(c4)OCO5)c3C2=O)CC1	7.4µM	–	–	·	?	·

Screens as filed in PubChem BioAssay.
